Measurements from the supplement of paper PMC8728848.
The entries come from a sample that favours the strongest signals as a whole.

Tests used:
Experiment in all cases: glycan array binding signal (z-score within array); higher = stronger binding
Settings in all cases: glycan notation: IUPAC condensed, linker removed; mutation: A146Q
[1] = molecular target: Fuc(a1-2)Gal(b1-4)GlcNAc
Outline: (§1)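 Glycan array data were curated from 3228 arrays in the Consortium for Functional Glycomics database and kept only where the protein sequence was available. Glycan names were converted to IUPAC-condensed notation, and columns mapping to the same glycan were averaged. The binding signal is a within-array Z-score, averaged across arrays of the same protein sequence at different concentrations or buffers and across linkers. Negative Z-scores can be read as non-binding.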

[2] = molecular target: Fuc(a1-2)[Gal(a1-3)]Gal(b1-3)GlcNAc
Outline: as §1

[3] = molecular target: Fuc(a1-2)[Gal(a1-3)]Gal(b1-3)GlcNAc(b1-2)Man(a1-3)[Fuc(a1-2)[Gal(a1-3)]Gal(b1-3)GlcNAc(b1-2)Man(a1-6)]Man(b1-4)GlcNAc(b1-4)GlcNAc
Outline: as §1

[4] = molecular target: Fuc(a1-2)[Gal(a1-3)]Gal(b1-4)Glc
Outline: as §1

[5] = molecular target: Fuc(a1-2)[Gal(a1-3)]Gal(b1-4)GlcNAc
Outline: as §1

[6] = molecular target: Fuc(a1-2)[Gal(a1-3)]Gal(b1-4)GlcNAc(b1-2)Man(a1-3)[Fuc(a1-2)[Gal(a1-3)]Gal(b1-4)GlcNAc(b1-2)Man(a1-6)]Man(b1-4)GlcNAc(b1-4)GlcNAc
Outline: as §1

[7] = molecular target: Fuc(a1-2)[GalNAc(a1-3)]Gal(b1-3)GalNAc(a1-3)[Fuc(a1-2)]Gal(b1-4)GlcNAc
Outline: as §1

[8] = molecular target: Fuc(a1-4)GlcNAc
Outline: as §1

[9] = molecular target: Gal(a1-3)Gal(b1-3)GlcNAc
Outline: as §1

[10] = molecular target: Gal(a1-6)Glc
Outline: as §1

[11] = molecular target: Gal(b1-3)Gal(b1-4)GlcNAc(b1-2)Man(a1-3)[Gal(b1-3)Gal(b1-4)GlcNAc(b1-2)Man(a1-6)]Man(b1-4)GlcNAc(b1-4)GlcNAc
Outline: as §1

[12] = molecular target: Gal(b1-4)GlcNAc
Outline: as §1

[13] = molecular target: Gal(b1-4)GlcNAc(b1-2)Man(a1-3)Man(b1-4)GlcNAc(b1-4)GlcNAc
Outline: as §1

[14] = molecular target: Gal(b1-4)GlcNAc(b1-2)Man(a1-3)[Man(a1-6)]Man(b1-4)GlcNAc(b1-4)GlcNAc
Outline: as §1

[15] = molecular target: Gal(b1-4)GlcNAc(b1-3)Gal(b1-4)GlcNAc(b1-3)Gal(b1-4)GlcNAc
Outline: as §1

[16] = molecular target: Gal(b1-4)GlcNAc(b1-3)GalNAc
Outline: as §1

[17] = molecular target: Gal(b1-4)GlcNAc(b1-3)[GlcNAc(b1-6)]Gal(b1-4)GlcNAc
Outline: as §1

[18] = molecular target: Gal3S(b1-4)GlcNAc6S
Outline: as §1

[19] = molecular target: Gal6S(b1-4)GlcNAc6S
Outline: as §1

[20] = molecular target: GlcNAc(a1-4)Gal(b1-4)GlcNAc(b1-3)Gal(b1-4)GlcNAc(b1-3)Gal(b1-4)GlcNAc
Outline: as §1

[21] = molecular target: GlcNAc(b1-4)GlcNAc
Outline: as §1

[22] = molecular target: Kdn(a2-3)Gal(b1-4)[Fuc(a1-3)]GlcNAc
Outline: as §1

[23] = molecular target: Man(a1-2)Man(a1-2)Man(a1-3)Man
Outline: as §1

[24] = molecular target: Man(a1-2)Man(a1-2)Man(a1-6)[Man(a1-3)]Man
Outline: as §1

[25] = molecular target: Man(a1-2)Man(a1-3)Man
Outline: as §1

[26] = molecular target: Man(a1-2)Man(a1-3)[Man(a1-2)Man(a1-6)]Man(a1-6)[Man(a1-2)Man(a1-2)Man(a1-3)]Man(b1-4)GlcNAc(b1-4)GlcNAc
Outline: as §1

[27] = molecular target: Neu5Ac(a2-3)Gal(b1-3)[Fuc(a1-4)]GlcNAc(b1-3)Gal(b1-4)[Fuc(a1-3)]GlcNAc
Outline: as §1

[28] = molecular target: Neu5Ac(a2-3)Gal(b1-4)[Fuc(a1-3)]GlcNAc6S
Outline: as §1

[29] = molecular target: Neu5Ac(a2-6)Gal(b1-4)GlcNAc(b1-2)Man(a1-6)[Man(a1-3)]Man(b1-4)GlcNAc(b1-4)GlcNAc
Outline: as §1

[30] = molecular target: Neu5Ac(a2-6)Gal(b1-4)GlcNAc(b1-3)Gal(b1-4)GlcNAc(b1-3)Gal(b1-4)GlcNAc
Outline: as §1

B1: Gal 3 (Homo sapiens), P17931 (protein)
chain: MADNFSLHDALSGSGNPNPQGWPGAWGNQPAGAGGYPGASYPGAYPGQAPPGAYPGQAPPGAYHGAPGAYPGAPAPGVYPGPPSGPGAYPSSGQPSAPGAYPATGPYGAPAGPLIVPYNLPLPGGVVPRMLITILGTVKPNANRIQLDFQRGNDVAFHFNPRFNENNRRVIVCNTKLDNNWGREERQSVFPFESGKPFKIQVLVEPDHFKVAVNDAHLLQYNHRVKKLNEISKLGISGDIDLTSASYTMI
glycan array binding signal (z-score) [1]: 0.166 | glycan array binding signal (z-score) [2]: 3.36 | glycan array binding signal (z-score) [3]: 9.93 | glycan array binding signal (z-score) [4]: 2.81 | glycan array binding signal (z-score) [5]: 3.94 | glycan array binding signal (z-score) [6]: 10.3 | glycan array binding signal (z-score) [7]: -0.199 | glycan array binding signal (z-score) [8]: -0.12 | glycan array binding signal (z-score) [9]: -0.087 | glycan array binding signal (z-score) [10]: -0.188 | glycan array binding signal (z-score) [11]: 10.2 | glycan array binding signal (z-score) [12]: -0.196 | glycan array binding signal (z-score) [13]: -0.083 | glycan array binding signal (z-score) [14]: -0.181 | glycan array binding signal (z-score) [15]: 3.5 | glycan array binding signal (z-score) [16]: -0.187 | glycan array binding signal (z-score) [17]: 0.13 | glycan array binding signal (z-score) [18]: 0.851 | glycan array binding signal (z-score) [19]: -0.192 | glycan array binding signal (z-score) [20]: 2.23 | glycan array binding signal (z-score) [21]: -0.132 | glycan array binding signal (z-score) [22]: -0.201 | glycan array binding signal (z-score) [23]: -0.186 | glycan array binding signal (z-score) [24]: -0.177 | glycan array binding signal (z-score) [25]: -0.199 | glycan array binding signal (z-score) [26]: -0.15 | glycan array binding signal (z-score) [27]: -0.2 | glycan array binding signal (z-score) [28]: -0.188 | glycan array binding signal (z-score) [29]: -0.197 | glycan array binding signal (z-score) [30]: 1.65
